Bioassay records (PubChem BioAssay)
KDM5B inhibitor – KDM5B demethylase inhibition. KDM5B demethylase, FDH-coupled NADH fluorescence (FDH is formaldehyde dehydrogenase). Q9UGL1. 220,000 tested, 2.6% active. Potency, µM (highest dose often 57.7 µM), actives largely listed as inhibitors. AID 1347165; active = well fitted inhibition curve with a large enough effect; also: nearly all actives have a fitted effect of over 70% in size
Target sequence (Q9UGL1 whole entry, looked up): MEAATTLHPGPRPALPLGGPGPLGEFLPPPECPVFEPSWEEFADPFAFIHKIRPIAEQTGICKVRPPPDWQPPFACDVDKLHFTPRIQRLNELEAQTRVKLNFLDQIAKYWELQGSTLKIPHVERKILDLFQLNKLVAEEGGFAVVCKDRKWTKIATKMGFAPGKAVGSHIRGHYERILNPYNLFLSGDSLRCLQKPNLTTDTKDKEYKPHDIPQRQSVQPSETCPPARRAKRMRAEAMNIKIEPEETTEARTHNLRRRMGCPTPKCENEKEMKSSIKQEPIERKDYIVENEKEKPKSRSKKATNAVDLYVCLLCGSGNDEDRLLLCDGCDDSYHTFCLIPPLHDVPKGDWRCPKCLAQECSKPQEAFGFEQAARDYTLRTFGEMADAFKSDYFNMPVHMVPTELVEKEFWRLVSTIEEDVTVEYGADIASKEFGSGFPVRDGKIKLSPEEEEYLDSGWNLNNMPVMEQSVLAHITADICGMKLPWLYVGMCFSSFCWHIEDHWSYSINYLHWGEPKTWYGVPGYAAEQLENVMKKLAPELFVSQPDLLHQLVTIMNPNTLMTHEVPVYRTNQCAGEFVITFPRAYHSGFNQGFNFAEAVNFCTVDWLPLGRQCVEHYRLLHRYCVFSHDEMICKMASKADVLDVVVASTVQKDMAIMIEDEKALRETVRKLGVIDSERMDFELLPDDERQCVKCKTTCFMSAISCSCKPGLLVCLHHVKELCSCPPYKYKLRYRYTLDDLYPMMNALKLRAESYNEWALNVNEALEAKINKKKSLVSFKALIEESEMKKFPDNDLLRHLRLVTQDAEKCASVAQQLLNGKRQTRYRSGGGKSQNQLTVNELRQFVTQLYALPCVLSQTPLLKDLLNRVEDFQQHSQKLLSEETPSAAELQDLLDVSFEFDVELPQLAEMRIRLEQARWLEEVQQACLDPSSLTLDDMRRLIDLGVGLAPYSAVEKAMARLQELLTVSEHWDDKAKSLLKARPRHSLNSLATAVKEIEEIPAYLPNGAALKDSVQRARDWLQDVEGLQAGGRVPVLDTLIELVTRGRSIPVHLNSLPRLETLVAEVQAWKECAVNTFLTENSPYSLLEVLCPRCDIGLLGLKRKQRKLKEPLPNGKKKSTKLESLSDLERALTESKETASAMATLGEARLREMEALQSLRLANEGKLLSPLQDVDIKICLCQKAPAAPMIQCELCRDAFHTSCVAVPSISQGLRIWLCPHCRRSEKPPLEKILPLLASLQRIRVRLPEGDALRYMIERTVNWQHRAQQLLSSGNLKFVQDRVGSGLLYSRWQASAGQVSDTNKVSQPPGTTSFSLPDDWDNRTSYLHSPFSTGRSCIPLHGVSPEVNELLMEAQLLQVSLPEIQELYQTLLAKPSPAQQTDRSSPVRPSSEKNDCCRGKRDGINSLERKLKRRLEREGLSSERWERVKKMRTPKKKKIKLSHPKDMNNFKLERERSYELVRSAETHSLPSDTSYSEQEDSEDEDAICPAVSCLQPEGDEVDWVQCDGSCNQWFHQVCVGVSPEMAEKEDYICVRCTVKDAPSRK
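qHTS format, multiple compound concentrations. Buffer 50 mM HEPES pH 7.5/0.01% Tween-20; 200 nM KDM5BΔAP final; 10 min compound preincubation; substrate-mix levels 12.5 µM peptide, 25 µM α-KG, 0.25 mM NAD⁺; 30 min RT; ΔRFU.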
Of the large screens only hits and unclear results are named; the others gave an inactive call. Only a selection was taken, and hits are over-represented in it overall.

Cc1c(NC(=O)C(C)(C)c2ccccc2)cccc1C(=O)N1CCc2sccc2C1	none
Cc1ccc(NC2=C(C(=O)N3CCOCC3)S(=O)(=O)c3ccccc32)cc1F	none
Cn1cc([C@@H](NC(=O)c2cccc3c2NCCC3)C2CC(O)C2)cn1 (some centres undefined)	KDM5B inhibitor 28.2µM
Cc1nc2ccccc2c(C)c1C(=O)c1ccc(Cl)cc1	none
O=C(N[C@@H]1CN(C2CCC2)C[C@H]1CO)c1cnccn1	none
CCOc1ccc(C(CC(=O)Nc2ccc(CC)cc2)N2Cc3ccccc3C2=O)cc1OC (centres undefined)	none
O=C(CSc1nnc2ccc(-c3ccccc3)nn12)NCc1ccc2c(c1)OCO2	none
Cc1cnccc1-c1ccc(NC(=O)NC2CC2)cc1	none
CN(C)C[C@@H]1CN(c2ccncn2)C[C@H]1NC(=O)Cc1c(F)cccc1Cl	none
COc1ccc(NC(=O)c2ccnc(-c3nnc4ccc(Nc5ccccc5)nn34)c2)cn1	KDM5B inhibitor 31.6µM
O=C(NCc1cccnc1)c1nc(-c2ccc(Cl)cc2)c2ccccn12	KDM5B inhibitor 28µM
CCCCn1cc(S(=O)(=O)c2ccc(OCC)cc2)c(=O)c2cc(F)ccc21	none
Cc1nccc(-c2cccc(NC(=O)c3cc[n+]([O-])cc3)c2)n1	none
COc1ccc(-c2noc(NCCc3ccc(Cl)cc3)n2)cc1	none
CCCN(C)c1nccnc1OC1CCN(C(=O)Cc2ccccc2OC)C1 (centres undefined)	none
O=C(NCc1cccnc1)C1CCN(S(=O)(=O)c2cccc(OC(F)(F)F)c2)CC1	none
COc1cc(F)ccc1-c1nccc2c(=O)cc(N(C)C3CCOCC3)oc12	KDM5B inhibitor 40µM
COC[C@@H]1CN(c2cnccn2)C[C@H]1C(=O)NCCc1cccnc1	KDM5B inhibitor 25µM
Cc1ccc(C(=O)N2CCCC3(C2)C(=NC2CCCCC2)NC(=O)N3c2cccnc2)cc1 (centres undefined)	none
Cc1cccc(CN2CCCC3(CCN(C(=O)Cc4cccnc4)C3)C2=O)c1 (centres undefined)	none
COc1ccc(-c2nccn3cc(C(=O)NCCc4cccnc4)nc23)cc1	KDM5B inhibitor 28µM
N#CC(C(=O)NCc1ccccc1)=C1CCCCCC1	none
Cc1ccc(C(=O)OCC(=O)N2CCc3ccccc32)cc1S(=O)(=O)N1CCCCC1	none
COc1cc(OC)cc(C(=O)OCC2C(COC(=O)c3cc(OC)cc(OC)c3)C2(Cl)Cl)c1 (centres undefined)	none
O=C(OCC1(COC(=O)c2ccc(F)cc2)CCCC(COC(=O)c2ccc(F)cc2)(COC(=O)c2ccc(F)cc2)C1=O)c1ccc(F)cc1	none
O=[N+]([O-])c1ccc(/C=N/Nc2ccc(Cl)nn2)cc1	none
O=C(Nc1ccc(Cl)cc1)c1cc2n(n1)CC(c1ccc(Cl)cc1)OC2 (centres undefined)	KDM5B inhibitor 31.6µM
Cc1nnc(-c2cc(-c3cccc(F)c3)ccn2)n1CCc1ccccc1	none
COc1ccc(NC(=O)c2ccc3c(c2)OCC(=O)N3)cc1	none
COC(=O)CNC(=O)Nc1cc(C(=O)NCc2ccc(C(C)C)cc2)ccc1N1CCCC1	none
COCCCNC(=O)c1cc2c(=O)[nH]c(-c3ccccc3)cn2n1	KDM5B inhibitor 25.1µM
O=C1NC2(CCCN(C(=O)Cc3ccccc3)C2)Oc2ccccc21 (centres undefined)	none
CC1CCN(C(=O)CCNC(=O)c2ccccc2Cl)CC1	none
CCc1cc(=O)n(Cc2ccccc2)c(N2CCOCC2)n1	none
CSc1cccc(NC(=O)c2cc3c(N4CCCC4)nc(C)cn3n2)c1	none
C=CCOC(=O)C1=C(C)N=C2SC=C(CC(=O)N3CCCC3)N2C1c1ccc(OC)cc1OC (centres undefined)	KDM5B inhibitor 28µM
Cc1ccc(Cl)cc1NC(=O)Nc1nnc(N(C)Cc2ccccc2)s1	none
COc1cccc(-c2nc(SCC(=O)NC3CCCC3)c(-c3ccc(C)cc3)[nH]2)c1	none
Cc1cccc(-c2nnc(SCc3cn4cccc(C)c4n3)o2)c1	none
O=C(Nc1cccc(Cl)c1F)C1CC(=O)N(C2CCCC2)C1 (centres undefined)	none
Cc1ccc2nc(/C(C#N)=C\c3ccccc3)[nH]c2c1	none
Cc1oc(-c2nc(C#N)c(NCC3CCCO3)o2)cc1S(=O)(=O)N1CCCCCC1 (centres undefined)	none
Cn1c(=O)oc2ccc(C(=O)N[C@H](C3CCNCC3)C3CC(O)C3)cc21 (some centres undefined)	none
c1cncc(-c2nnc3n2CCN(Cc2ccsc2)C3)c1	none
CC(=O)N1CCN(C(=O)CCc2nc3ccc(F)cc3[nH]2)CC(O)C1 (centres undefined)	none
Cc1cccc(-c2cnc3n[nH]c(-c4ccccc4)c3n2)c1	KDM5B inhibitor 35µM
O=C(CCc1ncc(-c2ccccc2)o1)N1CCN(C(=O)C2CC2)CC1	none
CCc1ccc(-c2nc(C)c(C(=O)Nc3ccc4[nH]c(=O)[nH]c4c3)s2)cc1	none
COc1ccc(OCC2(C)COc3ccc(C(=O)Nc4ccc(OC)nc4)cc3N2)cc1 (centres undefined)	KDM5B inhibitor 40µM
O=C(Nc1cc(F)cc(F)c1)N1CCCC2(C1)Nc1cccnc1NC2=NC1CCCC1 (centres undefined)	KDM5B inhibitor 14.1µM
COCCOc1ccnc(-c2noc([C@@H]3CCCN3Cc3ccccc3)n2)c1	none
COc1ccc(C(=O)Nc2ccc(-c3nnc4n3CCCC4)cc2)cn1	none
Cc1cc(S(=O)(=O)N[C@@H]2CN(C)C[C@H]2CN(C)C)ccc1Cl	none
COc1cncc(-c2cn(C)c(=O)n3cc(CNc4ccccc4)nc23)c1	none
CCC(O)c1cc2n(n1)CCN(C(=O)c1nc(N)nc3c1CCCC3)C2 (centres undefined)	KDM5B inhibitor 28µM
O=c1[nH]c(C2CCCN(CC3CCCCC3)C2)nn1-c1ccc(Cl)cc1 (centres undefined)	none
CCOc1cccc(CN(CCO)Cc2nccn2-c2ccc(OC)cc2)c1	none
Cc1cc(C23CC4CC(CC(C4)C2)C3)ccc1O	none
CCN(CC(=O)NCc1ccc(F)cc1)C(=O)c1ccc(C)o1	none
COc1ccccc1Nc1nc2ccccc2nc1NS(=O)(=O)c1cccc2nsnc12	none
Cc1cc(=O)n2c3ccccc3nc2n1CC(=O)c1ccccc1	none
CN(Cc1cccnc1)c1ccc2ncc(Nc3cccc(N[S+](C)(=O)[O-])c3)n2n1	KDM5B inhibitor 18µM
CCN(CC)c1ccc(NS(=O)(=O)c2ccc3c(c2)CCCC3)cc1C(=O)O	none
CN(Cc1ccccc1)Cc1cccn1C	none
COc1ccc(-c2cc(C(F)(F)F)nc(SCCC(=O)N3CCCC3)n2)cc1	none
CCNC(=O)NC(=O)C(c1ccccc1)N(C)Cc1ccc2ccccc2c1 (centres undefined)	none
COc1ccc(/C=C/C(=O)c2ccc(O)cc2)cc1C	none
Cc1nn(-c2ccccn2)c(C)c1[C@@H]1C=C[C@@H](NC(=O)CCC(=O)O)C1	none
Cc1ccc(NC(=O)Cn2ccn3nc(-c4ccc(F)cc4)c(CO)c3c2=O)c(Cl)c1	none
COc1ncccc1-c1cc(-c2ccc(=O)[nH]c2)c2cncn2c1	KDM5B inhibitor 28µM
Cn1cc(-c2cccc(OC(F)(F)F)c2)c2nc(CN3CCNC(=O)C3)cn2c1=O	none
O=C(NCc1ccc(F)cc1)N1CC(Oc2ccc(-c3noc(-c4ccccc4)n3)cc2)C1	none
C[C@H]1[C@@H]2[C@@H](O)C([C@H](C)C(=O)NC3CCCCC3)CC[C@@]2(C)CC[C@@H]1NC(=O)c1cnccn1 (some centres undefined)	none
O=C(c1ccc(C2SCCS2)cc1)N1CCN(Cc2ccc(Cl)cc2)CC1	none
O=c1oc2ccccc2c(NCc2ccccc2)c1NS(=O)(=O)c1cccc(F)c1	none
COc1cc2c(cc1OC)C(CNC(=O)Cc1ccccc1)N(C(=O)Nc1ccccc1F)CC2 (centres undefined)	none
COc1cccc(NC(=O)N2CC[C@@H](CC(=O)O)[C@@H](CC3=NCCc4ccc(C(C)(C)C)cc43)C2)c1	none
